Compound activity (PubChem BioAssay)
DAX1 inh-1: inhibitors of human orphan nuclear receptor DAX1 (NR0B1) | P51843 | inhibition, % at 6.75 µM | 340,000 tested, 0.99% active | HEK293 Gal4-DAX1 luciferase reporter, luminescence;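 active = inhibition above the mean over all tested compounds plus 3 SD, cut at about 4.2% in these data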;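 also: 0% = DAX1-transfected cells with DMSO and 100% = empty-vector control cells with DMSO; inhibition shows as a rise in luminescence from relieved DAX1 repression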
Target sequence (P51843 207-470 limits assumed): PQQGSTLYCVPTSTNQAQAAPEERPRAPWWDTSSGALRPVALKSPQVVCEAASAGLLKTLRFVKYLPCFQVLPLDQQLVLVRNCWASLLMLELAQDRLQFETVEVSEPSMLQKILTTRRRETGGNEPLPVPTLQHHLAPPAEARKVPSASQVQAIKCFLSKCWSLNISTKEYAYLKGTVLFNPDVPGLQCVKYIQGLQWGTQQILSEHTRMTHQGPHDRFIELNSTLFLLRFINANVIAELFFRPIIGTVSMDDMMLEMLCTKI
hcDAF-12 act: H. contortus DAF-12 activation, primary screen; HEK293 hcDAF-12 lit1-tk-luc reporter, luminescence; 0% DMSO, 100% Δ7-dafachronic acid; activation, % at 6.8 µM; 370,000 tested, 1.4% active;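 active = activation above the mean of all tested compounds plus 3 SD, cut at about 5.5% in these data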;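 also: 100% = response to 3 µM Δ7-dafachronic acid high control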
DAX1 inh-2: DAX1 (NR0B1) inhibition, primary screen. HEK293T StAR-luciferase reporter, SF-1/DAX-1 repression relief. inhibition, % at 6.8 µM. 370,000 tested, 1.1% active. AID 652010;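 active = inhibition above the mean over all tested compounds plus 3 SD, cut at about 3.6% in these data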;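 also: 0% = DAX-1 cells with DMSO and 100% = cells lacking DAX-1 with DMSO; higher inhibition means more luminescence from relief of DAX-1 repression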
hgDAF-12 ag: activates the H. glycines DAF-12 receptor ligand-binding domain; HEK293 GAL4-hgDAF12 UAS-luciferase reporter, agonist luminescence; normalized to butyrate control; activation, % at 6.8 µM; 370,000 tested, 1.8% active; AID 687014;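 active = activation above a cutoff set at the mean of all screened compounds plus 3 SD, cut at about 10% in these data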;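 also: 0% = DMSO wells and 100% = sodium butyrate wells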
ssDAF-12 act: activates DAF-12 receptor from parasite S. stercoralis; HEK293 ssDAF-12/GRIP1 lit1-tk-luc reporter, luminescence; % of 3 µM dafachronic acid response; activation, % at 6.8 µM; 370,000 tested, 1% active; AID 652126;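 active = activation above the mean over all tested compounds plus 3 SD, cut at about 0.9% in these data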;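 also: 0% = DMSO-only wells and 100% = 3 µM delta7-dafachronic acid wells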
PolyA inh: yeast polyadenylation inhibition; 300,000 tested, 0.02% active; activity score, % at 12 µM; S. cerevisiae SKY197-pL101 polyadenylation reporter, beta-gal luminescence; efflux-impaired pdr1/pdr3 knockout yeast; score 100 = 6 SD above DMSO; AID 1875;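 active = lowest replicate activity score at least 50, where 100 means six control SD above control mean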;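 also: yeast exposed to compound for 9 h at 30 °C; higher score means more reporter readthrough which indicates perturbed polyadenylation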
The depositor's hits bear a star; . = no result given. Rows were chosen to be rich in hits. Some 4.1% of all compounds tested hit in one or more screens of this group.

SMILES | DAX1 inh-1 | hcDAF-12 act | DAX1 inh-2 | hgDAF-12 ag | ssDAF-12 act | PolyA inh
OCCNCc1ccc(-c2ccccc2)cc1 | 0 | 3 | 0 | 3 | -1 | 18
O=C(NNC(=O)c1ccncc1)NC1CCCCC1 | 4.8* | -1 | 0 | 1 | -2 | 13
O=C(CCSc1ccccc1)N1CCN(c2ccccc2)CC1 | 3 | 2 | 3 | 12* | 0 | -14
Cc1nc2c(ccc3nc(NC(=O)C(c4ccccc4)c4ccccc4)sc32)s1 | -1 | 5 | 0 | 0 | 2.5* | 9
O=[N+]([O-])c1ccc(N/N=C/c2ccccc2)c(F)c1 | 1 | 1 | 0 | 12* | -1 | -7
C=CCn1c(Cc2cccs2)nnc1SCC(=O)Nc1cccc2ccccc12 | . | -3 | -1 | -1 | 0 | .
Cc1cc(N)n2ncc(-c3ccccc3)c2n1 | 3 | 3 | 2 | 11* | 1 | -31
Clc1ccc(-c2csc(N/N=C/c3ccco3)n2)cc1 | 6.2* | 2 | 0 | 4 | -1 | -3
Cc1ccccc1OCC(=O)Nc1ccccc1CO | 1 | 1 | 0 | 1 | -1 | 8
COc1cccc(C(=O)Nc2cccc(C(C)=O)c2)c1 | 2 | 0 | 2 | 7 | -1 | -12
O=C(N/N=C/c1ccc([N+](=O)[O-])o1)c1ccc2c(c1)OCO2 | -3 | -6 | -6 | -13 | -2 | 11
Cc1nc(-c2ccncc2)nc(NCCNc2ccc(C(F)(F)F)cn2)c1Cl | 9.1* | -1 | 0 | 0 | 0 | -18
COc1ccc(Nc2c3ccccc3nc3ccccc23)cc1 | -4 | -4 | -2 | -6 | -2 | 14
O=C(NCc1ccccc1)OC1CC2CC1[C@H]1CCCCN1C2 (stereo partly drawn) | . | -2 | 0 | 3 | -1 | .
CCOc1ccc(N=C(/C(C(=O)C(=O)N2CCOCC2)=C(\O)c2ccccc2)c2ccccc2)cc1 | 4 | 4 | 2 | 12* | 0 | -15
CCCN(CCC)CC(O)CN1C(=O)NC(C)(C)C1=O (stereo not drawn) | 0 | 0 | 0 | 5 | -1 | 15
COC(=O)c1ccsc1NS(C)(=O)=O | . | 2 | 0 | 0 | -1 | .
CCC[C@H]1[C@@H](OC(=O)NCc2ccco2)CC[C@@]23CCCN2C(=O)CCC[C@@H]13 | . | -1 | . | -2 | -2 | .
CCC(=O)Nc1ccc(C(=O)N/N=C/c2cc(Br)c(OC)cc2OC)cc1 | 0 | 5 | 0 | 1 | 1.9* | -3
CSc1ccccc1C(=O)NC1CCSc2ccccc21 (stereo not drawn) | -2 | 5.7* | 0 | 2 | 1 | -12
O=C(Nc1csc([N+](=O)[O-])c1)Nc1ccccc1Cl | 2 | -1 | -1 | 2 | -1 | -36
COc1ccc(N(CC(=O)Nc2cc([N+](=O)[O-])ccc2C)S(C)(=O)=O)cc1OC | 0 | 0 | -1 | 0 | 1.3* | -9
O=C(CN(Cc1cccs1)C(=O)CCC(=O)Nc1ccccn1)NCc1ccccc1 | 0 | -2 | 0 | -2 | -1 | -4
Cc1nc(NC(=O)CSc2nnc(C3CC3)n2C)sc1C(=O)N(C)C | 1 | 2 | 2 | 1 | -1 | -4
COc1ccc2nc(NC(=O)c3c(C)noc3C)sc2c1 | 1 | 1 | 2 | 7 | 0 | .
CC1=C(C(=O)OC(C)C)C(c2c[nH]c3ccccc23)n2ncnc2N1 (stereo not drawn) | 1 | 5.7* | 0 | -1 | 1 | -12
CC(C)C[C@H]1COc2cc(N3CCOCC3)ccc2S(=O)(=O)N1 | . | -1 | 0 | -3 | -1 | .
CC(C)Oc1ccc(CCNC(=O)CC2C(=O)NCCN2C)cc1 (stereo not drawn) | 4.4* | -1 | 2 | -1 | -1 | 3
CCOc1ccccc1N(C(=O)Nc1cccc(Cl)c1)C1=NC(C)CS1 (stereo not drawn) | 4.5* | -3 | -1 | 1 | -2 | 1
CC(C)N1C(=O)CN(C2CCCCCC2)C(=O)C1c1ccccc1F (stereo not drawn) | 3 | 1 | 1 | 11* | -1 | -19
